About 2,000 (36%) of roughly 5,500 compounds were called active. About 18% were inconclusive and are not listed. Rule as the data show it: active = normalized growth mostly below about 0.91 (no sharp cut-off); inconclusive = no clear call, values can overlap the other calls; inactive = mostly above about 0.92. The list shows a part of the results.
Test: chemical genetic growth profiling, strain panel (AID 1159580);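 also: tested at 20 µM; growth read once vehicle control cultures reached saturation at 30 °C; 1 = growth at the plate median or of vehicle wells; lower values mean less growth of the strain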
Settings: growth OD
[1] = S. cerevisiae deletion strains, locus YAL013W, strain DEP1, hits give low values
[2] = S. cerevisiae deletion strains, locus YBR229C, strain ROT2, hits give low values
[3] = S. cerevisiae deletion strains, locus YDL101C, strain DUN1, hits give low values
[4] = S. cerevisiae deletion strains, locus YDL134C, strain PPH21, hits give low values
[5] = S. cerevisiae deletion strains, locus YDR150W, strain NUM1, hits give low values
[6] = S. cerevisiae deletion strains, locus YEL061C, strain CIN8, hits give low values
[7] = S. cerevisiae deletion strains, locus YGR078C, strain PAC10, hits give low values
[8] = S. cerevisiae deletion strains, locus YHR030C, strain SLT2, hits give low values
[9] = S. cerevisiae deletion strains, locus YHR087W, strain rtc3, hits give low values
[10] = S. cerevisiae deletion strains, locus YJL187C, strain SWE1, hits give low values
[11] = S. cerevisiae deletion strains, locus YJR043C, strain POL32, hits give low values
[12] = S. cerevisiae deletion strains, locus YJR075W, strain HOC1, hits give low values
[13] = S. cerevisiae deletion strains, locus YLR039C, strain RIC1, hits give low values
[14] = S. cerevisiae deletion strains, locus YLR058C, strain SHM2 (second series), hits give low values
[15] = S. cerevisiae deletion strains, locus YLR085C, strain ARP6, hits give low values
[16] = S. cerevisiae deletion strains, locus YLR262C, strain YPT6, hits give low values
[17] = S. cerevisiae deletion strains, locus YML094W, strain GIM5, hits give low values
[18] = S. cerevisiae deletion strains, locus YMR219W, strain ESC1, hits give low values
[19] = S. cerevisiae deletion strains, locus YMR263W, strain SAP30, hits give low values
[20] = S. cerevisiae deletion strains, locus YNL153C, strain GIM3, hits give low values
[21] = S. cerevisiae deletion strains, locus YNL298W, strain CLA4 (second series), hits give low values
[22] = S. cerevisiae deletion strains, locus YNL322C, strain KRE1, hits give low values
[23] = S. cerevisiae deletion strains, locus YNR030W, strain Alg12, hits give low values
[24] = S. cerevisiae deletion strains, locus YOL006C, strain TOP1, hits give low values
[25] = S. cerevisiae deletion strains, locus YPL055C, strain LGE1, hits give low values
[26] = S. cerevisiae deletion strains, locus YPL241C, strain CIN2, hits give low values
[27] = S. cerevisiae deletion strains, locus YPR135W, strain CTF4, hits give low values
[28] = S. cerevisiae strains, strain wild type, hits give low values

Measured: normalized growth

Clc1ccc(OCCOc2ccc(Cl)cc2)cc1
inactive: [1] 1.01 | [2] 0.99 | [3] 1.04 | [4] 0.996 | [5] 1.01 | [6] 0.99 | [7] 1.02 | [8] 0.978 | [9] 0.965 | [10] 1.02 | [11] 1.04 | [12] 0.998 | [13] 1.01 | [14] 1.01 | [15] 1.01 | [16] 0.95 | [17] 0.971 | [18] 1.02 | [19] 1.01 | S. cerevisiae deletion strains, locus YNL128W, strain TEP1, hits give low values 1.01 | [20] 1 | [21] 0.989 | [22] 0.998 | [23] 0.983 | [24] 0.937 | [25] 0.975 | [26] 0.986 | [27] 1.07 | [28] 1.01

COC(=O)COc1ccc(C(C)=O)cc1
inactive: [1] 1.01 | [2] 0.988 | [3] 0.96 | [5] 0.977 | [6] 1.01 | [7] 1 | S. cerevisiae deletion strains, locus YGR229C, strain SMI1, hits give low values 0.992 | [8] 1.02 | [9] 1 | [11] 1.01 | [12] 0.984 | [13] 0.974 | [14] 1 | [15] 1.01 | [16] 0.975 | [17] 0.952 | [18] 1.01 | [19] 1 | [20] 1 | [21] 0.977 | [22] 0.991 | [23] 0.98 | [24] 0.999 | [25] 0.992 | [26] 1.07 | [27] 0.935 | [28] 0.99

O=C(O)CCOc1ccc(Cl)cc1
inactive: [1] 0.956 | [3] 0.901 | [4] 1 | [6] 0.999 | [8] 1.01 | S. cerevisiae deletion strains, locus YKL190W, strain CNB1, hits give low values 1 | [13] 0.979 | [15] 1 | [16] 0.993 | [17] 1.01 | S. cerevisiae deletion strains, locus YMR307W, strain GAS1, hits give low values 0.895 | [21] 1.03 | [23] 1 | [26] 0.954 | [27] 1.11 | [28] 1.01
active: [2] 0.795 | S. cerevisiae deletion strains, locus YCL061C, strain MRC1, hits give low values 0.825 | [7] 0.753 | [9] 0.729 | [10] 0.837 | [11] 0.913 | [12] 0.64 | [14] 0.904 | [18] 0.838 | [19] 0.859 | [20] 0.793 | [22] 0.9 | [25] 0.763
